From PubChem BioAssay (NCATS)
A number with no mark means an inactive call. For some of these results: Entries with a potency or affinity are not part of this list. The source made the active and inactive calls. How the calls were made is not given here.

Legend:
[1] = Ebola virus entry assay, green fluorescence channel
[2] = Ebola virus entry assay, ratio channel
[3] = Ebola virus entry assay, green channel fluorescence
[4] = Ebola virus entry assay, reporter ratio channel; AC50: Channel type: primary unless noted; outcome: Channel type: primary unless noted
[5] = Ebola virus entry assay, blue channel (ratio component)
Wherever efficacy is given: 0% is about no effect.

Structure (SMILES) | efficacy [1] | outcome [2] | outcome [3] | outcome [4] | outcome [5] | AC50 [4]
CNCC(O)c1ccc(O)c(O)c1 (stereo not given) | 44.4% | inactive | inactive | inactive | inactive | –
CCOC(=O)c1cnc2c(cnn2CC)c1NN=C(C)C | -8.64% | inactive | inactive | inactive | inactive | –
Cc1cc(NS(=O)(=O)c2ccc(N)cc2)nc(C)n1 | -28.1% | inactive | inactive | inactive | inactive | –
O=C(O)c1ccc(S(=O)(=O)N(Cl)Cl)cc1 | -27.5% | inactive | inactive | inactive | inactive | –
CN(C)CCOC(=O)C(c1ccccc1)C1(O)CCCC1 (stereo not given) | 15.2% | inactive | inactive | inactive | inactive | –
CC1(C)OC(=O)NC1=O | 15.4% | inactive | inactive | inactive | inactive | –
Cc1ccc(C(=O)c2ccc(CC(=O)O)n2C)cc1 | 11.5% | inactive | inactive | inactive | inactive | –
CCCCOCCOC(=O)c1cccnc1 | -26.3% | inactive | inactive | inactive | inactive | –
Cc1ccccc1OCC(O)CO (stereo not given) | 25.5% | inactive | inactive | inactive | inactive | –
CC1CCc2c(N3CCC(O)CC3)c(F)cc3c(=O)c(C(=O)O)cn1c23 (stereo not given) | -9.77% | inactive | inactive | inactive | inactive | –
ClCCN1CCCC1 | -44.4% | inactive | inactive | inactive | inactive | –
CC(N)CCCC(C)(C)O (stereo not given) | -22.7% | inactive | inactive | inactive | inactive | –
Cc1c(F)c(N2CCNC(C)C2)cc2c1c(=O)c(C(=O)O)cn2C1CC1 (stereo not given) | -15% | inactive | inactive | inactive | inactive | –
CCN(Cc1ccncc1)C(=O)C(CO)c1ccccc1 (stereo not given) | -24.3% | inactive | inactive | inactive | inactive | –
C[N+](C)(C)CCCCCC[N+](C)(C)C | -15% | inactive | inactive | inactive | inactive | –
O=C1OC(CCN2CCCCC2)OC1(c1ccccc1)c1ccccc1 (stereo not given) | -23.4% | inactive | inactive | inactive | inactive | –
CCN1CCN(C(=O)N[C@@H](C(=O)N[C@@H]2C(=O)N3[C@@H]2SC(C)(C)[C@H]3C(=O)O)c2ccccc2)C(=O)C1=O | -32.7% | inactive | inactive | inactive | inactive | –
CCN1CCC[C@H]1CNC(=O)c1c(OC)ccc(Br)c1OC | -13.7% | inactive | inactive | inactive | inactive | –
Cc1nc([N+](=O)[O-])cn1-c1ccc([N+](=O)[O-])cc1 | -13.8% | inactive | inactive | inactive | inactive | –
O=C(O)[C@@H]1[C@H]2C[C@H]3c4[nH]c5ccccc5c4CCN3C[C@@H]2CC[C@@H]1O | 38.8% | inactive | inactive | inactive | inactive | –

Structure (SMILES) | efficacy [1] | outcome [2] | outcome [3] | outcome [4] | outcome [5] | AC50 [4]
OC[C@H]1O[C@@H](Oc2ccc(O)cc2)[C@H](O)[C@@H](O)[C@@H]1O | -11.6% | inactive | inactive | inactive | inactive | –
O=P(O)(O)OCC(O)CO (stereo not given) | 14.9% | inactive | inactive | inactive | inactive | –
CC(=O)[C@H]1CC[C@H]2[C@@H]3C=CC4=CC(=O)CC[C@@]4(C)[C@@H]3CC[C@]12C | 16% | inactive | inactive | inactive | inactive | –
Cc1ncc([N+](=O)[O-])n1CC(C)O (stereo not given) | -13.9% | inactive | inactive | inactive | inactive | –
Clc1cccc(SC2CCNCC2)n1 | -16% | inactive | inactive | inactive | inactive | –
COc1cc2c(cc1OC)CN(C(=O)[C@H](C)N[C@@H](CCc1ccccc1)C(=O)O)[C@H](C(=O)O)C2 | -27.9% | inactive | inactive | inactive | inactive | –
O=c1[nH]c2ccccc2n1C1CCNCC1 | -18% | inactive | inactive | inactive | inactive | –
O=C1c2c(O)cccc2Cc2cccc(O)c21 | -17.8% | inactive | inactive | inactive | inactive | –
CCN(CC)CCNC(=O)c1ccc(N)cc1 | -17.1% | inactive | inactive | inactive | inactive | –
FC1(F)C(F)(F)C(F)(F)C2(F)C(F)(F)C(F)(F)C(F)(F)C(F)(F)C2(F)C1(F)F (stereo not given) | -14% | inactive | inactive | inactive | inactive | –
CN(C)CCOC(=O)COc1ccc(Cl)cc1 | 14.4% | inactive | inactive | inactive | inactive | –
COCCOCC(OC)OC | 16.2% | inactive | inactive | inactive | inactive | –
C=CCN1C[C@H](C)N([C@H](c2ccc(C(=O)N(CC)CC)cc2)c2cccc(OC)c2)C[C@H]1C | -18.5% | inactive | inactive | inactive | inactive | –
CC(C(=O)O)c1ccc(C(=O)c2ccccc2)s1 (stereo not given) | -17.9% | inactive | inactive | inactive | inactive | –
COc1cc2c3cc1Oc1cc(ccc1O)C[C@@H]1c4c(cc(OC)c(O)c4Oc4ccc(cc4)C[C@@H]3N(C)CC2)CC[N+]1(C)C | -16.5% | inactive | inactive | inactive | inactive | –
Cc1cccc(C)c1NC(=O)c1cc(S(N)(=O)=O)c(Cl)cc1O | -19.2% | inactive | inactive | inactive | inactive | –
CC(=O)NC(=O)c1ccccc1O | -28.5% | inactive | inactive | inactive | inactive | –
O=C(CN1CCNCC1)NC1CCCCC1 | 48.3% | inactive | inactive | – | inactive | 35.5 µM (active)
Nc1nc(-c2ccccc2)c(Br)c(=O)[nH]1 | -17% | inactive | inactive | inactive | inactive | –
Cc1c(N(C)CS(=O)(=O)O)c(=O)n(-c2ccccc2)n1C | -26.4% | inactive | inactive | inactive | inactive | –

Structure (SMILES) | efficacy [1] | outcome [2] | outcome [3] | outcome [4] | outcome [5] | AC50 [4]
COc1nccnc1NS(=O)(=O)c1ccc(N)cc1 | -13.7% | inactive | inactive | inactive | inactive | –
Cc1ccccc1C(=O)Nc1ccc(C(=O)N2CCCC(N(C)C)c3ccccc32)cc1 (stereo not given) | 11.8% | inactive | inactive | inactive | inactive | –
CCCCC(CC)COC(=O)c1ccccc1O (stereo not given) | -34.1% | inactive | inactive | inactive | inactive | –
O=C(O)C(S)C(S)C(=O)O (stereo not given) | -24.2% | inactive | inactive | inactive | inactive | –
CCCCCCCCCCCCSCCOCCO | -41.3% | inactive | inactive | inactive | inactive | –
O=c1cc(O)c(Cl)c[nH]1 | -17.7% | inactive | inactive | inactive | inactive | –
NCCS(=O)(=O)O | 39.2% | inactive | inactive | inactive | inactive | –
CC(C)Cc1ccc(CC(=O)O)cc1 | -19.8% | inactive | inactive | inactive | inactive | –
COc1cc(C(=O)OC(COCCC(C)C)CN2CCOCC2)cc(OC)c1OC (stereo not given) | 27.7% | inactive | inactive | inactive | inactive | –
CCOc1nc2cccc(C(=O)O)c2n1Cc1ccc(-c2ccccc2-c2nn[nH]n2)cc1 | 27.1% | inactive | inactive | inactive | inactive | –
O=C(O)c1cc(O)c(O)c(O)c1 | 15.2% | inactive | inactive | inactive | inactive | –
Nc1ccc(C(=O)O)cc1 | -10.9% | inactive | inactive | inactive | inactive | –
C[C@H]1O[C@@H](n2cc(F)c(=O)[nH]c2=O)[C@H](O)[C@@H]1O | -18.2% | inactive | inactive | inactive | inactive | –
Cc1ncc(CO)c(CO)c1O | -13.2% | inactive | inactive | inactive | inactive | –
CC(C)NNC(=O)c1ccncc1 | -20.5% | inactive | inactive | inactive | inactive | –
NCc1ccc(S(N)(=O)=O)cc1 | -17.9% | inactive | inactive | inactive | inactive | –
O=C(CCCl)NCc1ccccc1 | -26.1% | inactive | inactive | inactive | inactive | –
Cc1ccsc1/C=C/C1=NCCCN1C | -24.4% | inactive | inactive | inactive | inactive | –
O=c1[nH]c(=O)n([C@H]2CCCO2)cc1F | -34.9% | inactive | inactive | inactive | inactive | –
